Among all 140,000 compounds or so, about 4,300 (3.1%) were called active. Another 21% or so got no clear call; they are omitted.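 How the source made its calls: active means readout at or below -70, meaning at least 70% loss of cells showing the perinucleolar compartment, a nuclear body marking cancer cells; inconclusive means readout between -30 and a set limit; inactive means the rest.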 Only a selection was taken, and actives are over-represented in it overall.
assay: High Content Assay for Compounds that inhibit the Assembly of the Perinucleolar Compartment; settings: PC3M PTB-GFP, PNC prevalence imaging, 16 h; at 10 µM; hits give low values;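 further: plate controls were DMSO wells for no effect and camptothecin positive control wells for full effect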
Summary of the method: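 Compounds are pinned in duplicate onto adhered PC3M cells stably expressing GFP-tagged PTB and incubated 16 h at 37 C. Cells are then fixed, nuclei stained with Hoechst, and PNC-positive cells counted.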

SMILES | activity change (PNC), negative = inhibition
Cc1cc2oc(C(=O)Nc3c(C)n(C)n(-c4ccccc4)c3=O)c(C)c2cc1Cl | 2.22% (inactive)
COc1ccc(NC(=O)c2ccc(OC)cc2)cc1 | 29.1% (inactive)
Cc1ccc2c(c1)C1CN(C)CCC1N2C(=O)c1ccccc1NS(=O)(=O)c1ccc(F)cc1C (stereo not given) | -99.6% (active)
CC1(C)Cc2cccc(OCC(=O)N3CCN(c4ccc([N+](=O)[O-])cc4)CC3)c2O1 | 7.92% (inactive)
CC(=O)NC1=NN(C(C)=O)C(C)(CCS(=O)(=O)c2ccc(Cl)c(Cl)c2)S1 (stereo not given) | 72.1% (inactive)
CCCCN(CC)CCNC(=O)c1[nH]c(C)c(C(C)=O)c1C | -4.29% (inactive)
CC(C)(C)C1CCC(=NNC(=O)c2ccc(Br)o2)CC1 (stereo not given) | 30.8% (inactive)
COc1cc(/C=N\NC(=O)c2nonc2N)c(OC)cc1Br | 16.4% (inactive)
COc1ccccc1N1CCN(CCCCOc2ccc(F)cc2)CC1 | 11% (inactive)
Cc1onc(-c2ccccc2)c1C(=O)N1CCOCC1 | -109% (active)
CCCc1cc(-c2nc(-c3ccc(C)cc3)cs2)ccn1 | 10.4% (inactive)
CC(C)OCCCNC(=O)c1cc(Sc2ccc(F)cc2)nc2ccccc12 | -1.71% (inactive)
Cc1cc(NC(=O)c2cccc(N3C(=O)CCC3=O)c2)no1 | -7.91% (inactive)
CCOC(=O)C1C(=O)NC(N2CCN(c3ccccc3)CC2)=NC1c1ccco1 (stereo not given) | -90% (active)
O=C(COC(=O)Cc1ccc(Br)cc1)Nc1c(F)c(F)c(F)c(F)c1F | 16.2% (inactive)
O=C(NC1CC1)c1ccc2c(c1)NC(=O)c1ccccc1S2 | 14.7% (inactive)
O=C(NNC(=S)NCc1ccccc1)c1ccc(OC(F)F)cc1 | -4.88% (inactive)
Cc1scc(C(=O)NNC(=S)NCc2ccccc2)c1C | 11.8% (inactive)
CC(=O)c1ccc(OCCN2CCOCC2)cc1 | 20.1% (inactive)
CCCOC(=O)c1[nH]c2c(c1C)C(=O)CC(c1cc(OC)c(OC)c(OC)c1)C2 (stereo not given) | 10.3% (inactive)
O=C1NC(=Nc2ccc(Cl)cc2)SC1Cc1cccc(Cl)c1Cl (stereo not given) | 66.6% (inactive)
COc1ccc(NC(=O)COC(=O)c2ccc(NS(=O)(=O)/C=C/c3ccccc3)cc2)cc1 | -91.4% (active)
O=C(NC(CC(=O)N1CCN(c2ccccc2)CC1)c1ccccc1)c1ccccc1Cl (stereo not given) | -9.01% (inactive)

SMILES | activity change (PNC), negative = inhibition
CCc1cccc(C)c1NC(=O)COC(=O)Cc1ccsc1 | -6% (inactive)
CCCCN(CC)C(=O)c1ccc2c(c1)OCO2 | 21.9% (inactive)
O=C(CSc1ccccn1)Nc1nc2c(ccc3ccccc32)s1 | 41.9% (inactive)
Cc1ccc(S(=O)(=O)N(CC(=O)Nc2cccc([N+](=O)[O-])c2)Cc2ccc(Cl)cc2)cc1 | 34.5% (inactive)
O=C(Nc1cccc(Cl)c1)Nc1ccccc1NS(=O)(=O)c1cccs1 | -1.43% (inactive)
Cc1cc(C(=O)COC(=O)c2cccs2)c(C)n1-c1c(C)n(C)n(-c2ccccc2)c1=O | -127% (active)
CN(C)/C(=N\OC(=O)c1ccccc1)c1nonc1N | 6.05% (inactive)
CCOC(=O)c1[nH]c2c(c1-c1ccccc1)C(=O)CC(c1ccc(Cl)cc1)C2 (stereo not given) | 35.7% (inactive)
CC(C)C(=O)NC(NC(=S)NC1CCS(=O)(=O)C1)C(Cl)(Cl)Cl (stereo not given) | -100% (active)
Cc1ccc(SC(=O)COc2ccc(C)c(C)c2)cc1 | -106% (active)
CC(=O)c1c(O)cc2n(c1=O)-c1ccc(Cl)cc1C2(C)C | -2.74% (inactive)
CCCCN(CC)C(=S)Nc1ccc2nc3n(c(=O)c2c1)CCCCC3 | 41.2% (inactive)
O=C(c1ccccc1-c1ccccc1)N1CCOCC1 | -12% (inactive)
Nc1ccc(C(=O)OCC(=O)NC2CCCc3ccccc32)cc1[N+](=O)[O-] (stereo not given) | -26.5% (inactive)
Cc1ccc(S/C(=N\S(=O)(=O)c2ccc(Cl)cc2)c2ccccc2)cc1 | -26.8% (inactive)
O=C(Nc1cccc2cccnc12)c1cccc(N2C(=O)CCC2=O)c1 | -100% (active)
O=C1/C(=C\c2ccccc2Cl)SC(=S)N1CCC(=O)N1CCCc2ccccc21 | 47.3% (inactive)
CCCc1nc2c([nH]1)C(c1cccnc1)C(C#N)=C(N)O2 (stereo not given) | 7.34% (inactive)
CN1CCN(C(=O)/C(=C\c2cccs2)NC(=O)c2cccs2)CC1 | 0.966% (inactive)
COC(=O)C1=CN(C)C=C(C(=O)OC)C1c1ccc(Cl)cc1Cl | -80.4% (active)
COc1ccccc1C(=O)N1CC2(C)CC1CC(C)(C)C2 (stereo not given) | -20.8% (inactive)
Cc1cc(=O)n2nc(N3CCCC(C(=O)NCCC4=CCCCC4)C3)sc2n1 (stereo not given) | 6.76% (inactive)

Reference: PubChem BioAssay AID2417 (National Center for Advancing Translational Sciences (NCATS), 2010)
